Measured values taken from PubChem BioAssay (NCATS).
Records with an inconclusive call do not appear. Calls of active or inactive are those of the source. Unless noted, calls follow the shape of the dose curve; as a rule, active = well fitted curve in the direction sought with a large enough effect; inconclusive = small, poorly fitted or top-dose-only effect, or another doubt; inactive = no such curve, though single readings can be large; an effect the other way counts as inactive or inconclusive.

How the values were obtained:
[1] = Cell Viability - BJ (AID 421; calls by dose curve;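 also: potency is read from the fitted curve at half-maximal effect; cells exposed to compound for 40 hours at 37 °C before readout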); settings: BJ fibroblast viability, qHTS
Outline: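 Normal human BJ foreskin fibroblasts, 1500/well in complete medium, treated 40 hr at 37 °C. Cellular ATP by CellTiter-Glo luminescence; normalized to DMSO and 100 uM tamoxifen, AC50 from Hill fit.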

[2] = Cell Viability - Jurkat (AID 426;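 active = dose-dependent loss of cell ATP signal giving a full or clear fitted curve, ranked by lower potency value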; also: potency is read from the fitted curve at half-maximal effect); settings: qHTS
Outline: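 qHTS, 1536-well; Jurkat E6-1, 5000 cells/well, complete medium; cpd 40 hr, 37 °C; CellTiter-Glo 20 min RT; luminescence. AC50 by Hill fit.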

[3] = Cell Viability - Hek293 (AID 427;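 active = compounds whose dose-response curve shows a full or clear partial loss of cell viability, called from curve shape rather than a numeric limit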;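 also: potency is read from the fitted curve at half-maximal effect; cells exposed to compound for 40 hours at 37 °C before reading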); settings: qHTS
Outline: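 HEK293 cells in complete medium were exposed to compound for 40 hr at 37 °C, then cellular ATP was read by CellTiter-Glo luminescence. Data were normalized to DMSO (basal) and 100 uM tamoxifen (100% inhibition), and AC50 came from Hill fits.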

[4] = Cell Viability - MRC5 (AID 434; calls by dose curve;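 also: potency is read from the fitted curve at half-maximal effect; potency reflects cytotoxicity seen as loss of intracellular ATP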); settings: MRC5 lung fibroblast viability, qHTS
Outline: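 MRC5 normal human lung fibroblasts, 1500 cells/well, exposed to compound for 40 hr at 37 C. Cellular ATP was read by CellTiter-Glo luminescence; data normalized to DMSO and 100 uM tamoxifen, with AC50 from Hill fits.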

[5] = Cell Viability - SK-N-SH (AID 435; calls by dose curve;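 also: potency is read from the fitted curve at half-maximal effect; compound exposure lasted 40 h at 37 °C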); settings: SK-N-SH neuroblastoma cell viability qHTS
Outline: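 Cells seeded at 1500 per well and incubated 5 hr at 37 °C. Compound added, then 40 hr at 37 °C. CellTiter-Glo added, 20 min at room temperature, luminescence read.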

[6] = target: Mitogen-activated protein kinase 10 (Mus musculus) (UniProt Q61831); test: JNK3 AlphaScreen Assay (AID 530; active = well fitted curve in either direction with a large enough effect, not every such curve was filed as active;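 also: kinase came from lysate of stimulated human HepG2 cells; signal reports phosphorylation of biotinylated GST-cJun 1-79 at Ser73 with 10 µM ATP; % is scaled to controls: 0 for no effect and ±100 for the full control effect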); settings: JNK3 lysate, c-Jun phosphorylation; series mostly up to 57.1 µM
Outline: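 Pre-activated (IL-1β/TNFα) JNK3 in HepG2 lysates phosphorylates biotin-GST-cJun(1-79), 10 uM ATP; anti-phospho-cJun(Ser73) AlphaScreen read at room temperature, pH 7.6 Tris buffer. Compounds pre-incubated 15 min as titrations.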

[7] = Cell Viability - NIH 3T3 (AID 541); settings: NIH 3T3 cell viability, qHTS; activity change, negative = cytotoxicity: at 92.2 µM (top of the series);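 also: plate controls were DMSO alone for no effect and tamoxifen positive control for full effect; nearly all actives have a fitted effect of over 25% in size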
Outline: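 Luminescent ATP signal (CellTiter-Glo) served as the viability read-out after NIH 3T3 cells were exposed to compounds over a concentration range for 40 hr at 37 °C. Hill-equation modelling of concentration-response data gave AC50.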

[8] = Cell Viability - HUV-EC-C (AID 542); settings: HUV-EC-C endothelial cell viability, qHTS; series mostly up to 92.2 µM; also: % is scaled to controls: 0 for no effect and ±100 for the full control effect; nearly all actives have a fitted effect of over 35% in size
Outline: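 qHTS cytotoxicity: HUV-EC-C, 1000 cells/well, 5 hr settle, compound 40 hr 37 °C, CellTiter-Glo, luminescence. AC50 via Hill equation.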

[9] = Cell Viability - H-4-II-E (AID 543); settings: H-4-II-E rat hepatoma viability; series mostly up to 92.2 µM; also: % is scaled to controls: 0 for no effect and ±100 for the full control effect; nearly all actives have a fitted effect of over 35% in size
Outline: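 Luminescent ATP signal (CellTiter-Glo) served as the viability read-out, with cytotoxicity seen as a concentration-dependent ATP drop. Cells were treated for 40 hours in complete medium. AC50 values derive from Hill-equation modelling.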

[10] = Cell Viability - SH-SY5Y (AID 544); settings: SH-SY5Y neuroblastoma cell viability; viability change, negative = cytotoxic: at 92.2 µM (top of the series); also: nearly all actives have a fitted effect of over 55% in size
Outline: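 Luminescent ATP read-out (CellTiter-Glo) measures loss of viable SH-SY5Y neuroblastoma cells after 40 hr compound exposure at 37 °C. AC50 values derive from standard Hill modelling of qHTS concentration-response data.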

[11] = Cell Viability - Renal Proximal Tubule (AID 545); settings: renal proximal tubule cells viability, primary cells of rat origin; series mostly up to 91.7 µM; also: nearly all actives have a fitted effect of over 40% in size
Outline: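 Cytotoxicity is scored as a concentration-dependent drop in cellular ATP in primary rat renal proximal tubule cells exposed for 40 hr. AC50 derives from Hill modelling.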

[12] = Cell Viability - Mesenchymal (AID 546); settings: mesenchymal cells viability, qHTS; series mostly up to 91.7 µM;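 also: cells exposed to compound for 40 hours before reading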
Outline: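 Human kidney mesenchymal cells from normal renal glomeruli, 1000 cells/well, rested 5 hr at 37 °C, then treated 40 hr at 37 °C in complete medium. Cellular ATP read by CellTiter-Glo luminescence; AC50 from Hill-equation fits.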

[13] = Cellular Toxicity (caspase-3) HepG2 (AID 654); settings: HepG2 caspase-3 activation, luminescence; series mostly up to 92.2 µM;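 also: cells exposed to compound for 16 hours before reading; 0% = DMSO alone and 100% = caspase signal from 100 µM tamoxifen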
Outline: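 Cells plated 5 hr at 37 °C, compound added, incubated 16 hr at 37 °C. Caspase-Glo 3/7 reagent followed, 20 min at room temperature, then luminescence read. Activation scored as signal increase; AC50 from Hill fit.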

[14] = Cellular Toxicity (caspase-3) Jurkat (AID 655); settings: Jurkat caspase-3 activation, luminescence; caspase-3 activation: at 92.2 µM (top of the series), DMSO = 0%, tamoxifen = 100%;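 also: cells exposed to compound for 16 h at 37 °C before reading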
Outline: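 Caspase 3/7 activation is scored as increased luminescence in Jurkat cells cultured with compound for 16 hours in complete medium. AC50 values come from Hill fits of qHTS concentration-response data normalized to DMSO and 100 uM tamoxifen controls.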

[15] = Cellular Toxicity (caspase-3) HUV-EC-C (AID 656); settings: HUV-EC-C cells, caspase-3 activation (apoptosis), vehicle = 0, 100 µM tamoxifen = 100%; series mostly up to 92.2 µM;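 also: cells exposed to compound for 16 h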
Outline: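 Read-out: luminescence proportional to caspase 3/7 activity, measured 20 min after adding Caspase-Glo 3/7 reagent. Cells (HUV-EC-C) had received compound for 16 hr at 37°C. Increases relative to DMSO and 100 uM tamoxifen gave concentration-response AC50 values.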

[16] = Cellular Toxicity (caspase-3) SHSY5Y (AID 657); settings: SH-SY5Y caspase-3 activation, DMSO zero, 10 µM staurosporine = 100%; series mostly up to 91.7 µM;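 also: cells exposed to compound for 16 hours at 37 °C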
Outline: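 Cells plated and incubated 5 h at 37 °C, dosed over a concentration range, incubated 16 h, then given Caspase-Glo 3/7 reagent for 1 h at room temperature before luminescence reading. Staurosporine (10 uM) defined full stimulation.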

[17] = Cellular Toxicity (caspase-3) BJ (AID 658); settings: BJ fibroblasts, luminescence, normalized: DMSO 0%, staurosporine 100%; series mostly up to 91.7 µM
Outline: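 BJ human foreskin fibroblasts, 1000 cells/well, treated 16 hours at 37 °C in complete medium; caspase 3/7 activity by Caspase-Glo luminescence after 1 hr at room temperature. Normalized to DMSO and 10 uM staurosporine; AC50 from Hill fits.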

[18] = Cellular Toxicity (caspase-3) MRC-5 (AID 659); settings: MRC-5 cells, luminescence, normalized: DMSO 0%, 10 µM staurosporine 100%; series mostly up to 91.7 µM;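 also: cells exposed to compound for 16 h at 37 °C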
Outline: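 MRC-5 human normal lung fibroblasts, 1500 cells/well, treated 16 h at 37 °C in complete medium. Caspase 3/7 measured by Caspase-Glo luminescence after 1 h at room temperature. Normalized to DMSO and 10 uM staurosporine; AC50 from Hill fit.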

[19] = Cell Viability - N2a (AID 540); settings: N2a mouse neuroblastoma cell viability; activity change, negative = cytotoxicity: at 92.2 µM (top of the series);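 also: plate controls were DMSO alone for no effect and tamoxifen control for full effect; nearly all actives have a fitted effect of over 45% in size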
Outline: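 Luminescent ATP signal (CellTiter-Glo, 20 min at room temperature) served as the viability read-out after N2a cells were treated with compounds for 40 hours at 37 °C. Concentration-response data were fitted to the Hill equation for AC50.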

[20] = Cell Viability - HepG2 (AID 433; calls by dose curve;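 also: potency is read from the fitted curve at half-maximal effect; potency for ATP loss meaning cytotoxicity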); settings: qHTS
Outline: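 Cytotoxicity is scored as loss of intracellular ATP in HepG2 cells exposed to compounds for 40 h. Concentration-response curves, normalized to DMSO and 100 uM tamoxifen, give AC50 values.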

C=C(C)C1CC=C(C)C(OC(C)=O)C1 (stereo unspecified)
inactive: Potency [1] > 92 µM | Potency [2] > 92 µM | Potency [3] > 92 µM | Potency [4] > 92 µM | Potency [5] > 92 µM | outcome [6] | Potency [7] | Potency [8] | Potency [9] | Potency [10] | Potency [11] | Potency [12] | Potency [13] | caspase-3 activation [14] 0.979% | outcome [15] | outcome [16] | outcome [17] | outcome [18]

Cc1cccc([N+](=O)[O-])c1C(=O)O
inactive: Potency [1] > 92 µM | Potency [2] > 92 µM | Potency [3] > 92 µM | Potency [4] > 92 µM | Potency [5] > 92 µM | outcome [6] | activity change, negative = cytotoxicity [19] 11.2% | Potency [7] | Potency [8] | Potency [9] | Potency [10] | Potency [11] | Potency [12] | Potency [13] | caspase-3 activation [14] 0.48% | outcome [15] | outcome [16] | outcome [17] | outcome [18]

[O-]/[N+](=N\O)c1ccccc1
inactive: Potency [1] > 92 µM | Potency [2] > 92 µM | Potency [3] > 92 µM | Potency [4] > 92 µM | outcome [6] | activity change, negative = cytotoxicity [19] 0.0649% | Potency [7] | Potency [9] | Potency [10] | Potency [11] | Potency [12] | Potency [13] | caspase-3 activation [14] -1.18% | outcome [15] | outcome [17] | outcome [18]

O=[N+]([O-])c1ccc(CCO)cc1
inactive: Potency [1] > 92 µM | Potency [2] > 92 µM | Potency [3] > 92 µM | Potency [5] > 92 µM | outcome [6] | activity change, negative = cytotoxicity [19] -10.2% | Potency [8] | Potency [9] | Potency [10] | Potency [11] | Potency [12] | caspase-3 activation [14] -1.91% | outcome [15] | outcome [16] | outcome [17] | outcome [18]

C=C(C)C(=O)OC
inactive: Potency [1] > 92 µM | Potency [2] > 92 µM | Potency [3] > 92 µM | Potency [20] > 92 µM | outcome [6] | activity change, negative = cytotoxicity [19] 2.46% | Potency [7] | Potency [8] | Potency [9] | Potency [10] | Potency [11] | Potency [12] | caspase-3 activation [14] 1.74% | outcome [15] | outcome [16] | outcome [17] | outcome [18]

CCc1ccccc1
inactive: Potency [1] > 92 µM | Potency [2] > 92 µM | Potency [3] > 92 µM | Potency [5] > 92 µM | outcome [6] | activity change, negative = cytotoxicity [19] -7.66% | Potency [7] | Potency [8] | Potency [9] | Potency [10] | Potency [11] | Potency [12] | Potency [13] | caspase-3 activation [14] 1.71% | outcome [15] | outcome [16] | outcome [17] | outcome [18]

C=C(C)OC(C)=O
inactive: Potency [1] > 92 µM | Potency [2] > 92 µM | Potency [3] > 92 µM | Potency [4] > 92 µM | Potency [5] > 92 µM | outcome [6] | activity change, negative = cytotoxicity [19] -6.88% | Potency [8] | Potency [9] | Potency [10] | Potency [11] | Potency [12] | Potency [13] | caspase-3 activation [14] -0.77% | outcome [15] | outcome [16] | outcome [17] | outcome [18]

Cc1nc2ccc(Cl)cc2[nH]1
inactive: Potency [1] > 92 µM | Potency [2] > 92 µM | Potency [3] > 92 µM | Potency [5] > 92 µM | outcome [6] | activity change, negative = cytotoxicity [19] -5.91% | Potency [7] | Potency [8] | Potency [9] | Potency [10] | Potency [11] | Potency [13] | caspase-3 activation [14] 0.744% | outcome [15] | outcome [16] | outcome [17] | outcome [18]

Cc1ccc(Cl)cc1N
inactive: Potency [1] > 92 µM | Potency [2] > 92 µM | Potency [3] > 92 µM | Potency [4] > 92 µM | Potency [5] 47.5 µM | outcome [6] | Potency [7] | Potency [8] | Potency [9] | Potency [11] | Potency [12] | Potency [13] | caspase-3 activation [14] 4% | outcome [15] | outcome [16] | outcome [17] | outcome [18]

CC1CCC2CC1C2(C)C (stereo unspecified)
inactive: Potency [1] > 92 µM | Potency [2] > 92 µM | Potency [3] > 92 µM | Potency [4] > 92 µM | Potency [5] > 92 µM | outcome [6] | activity change, negative = cytotoxicity [19] -4.47% | Potency [7] | Potency [8] | Potency [9] | Potency [10] | Potency [11] | Potency [12] | caspase-3 activation [14] -1.25% | outcome [15] | outcome [17] | outcome [18]

CCCCC(CC)COC(=O)CCCCC(=O)OCC(CC)CCCC (stereo unspecified)
inactive: Potency [1] > 92 µM | Potency [2] > 92 µM | Potency [3] > 92 µM | Potency [4] > 92 µM | Potency [5] > 92 µM | outcome [6] | activity change, negative = cytotoxicity [19] 3.75% | Potency [7] | Potency [10] | Potency [11] | Potency [12] | caspase-3 activation [14] -0.708% | outcome [15] | outcome [16] | outcome [17] | outcome [18]

Cc1ccccc1C=O
inactive: Potency [1] > 92 µM | Potency [2] > 92 µM | Potency [3] > 92 µM | Potency [4] > 92 µM | Potency [5] > 92 µM | outcome [6] | activity change, negative = cytotoxicity [19] 2.15% | Potency [7] | Potency [8] | Potency [9] | Potency [10] | Potency [11] | Potency [12] | Potency [13] | caspase-3 activation [14] 0.742% | outcome [15] | outcome [16] | outcome [17] | outcome [18]

COc1cccc2sc(N)nc12
inactive: Potency [1] > 92 µM | Potency [2] > 92 µM | Potency [3] > 92 µM | Potency [4] > 92 µM | Potency [5] > 92 µM | outcome [6] | activity change, negative = cytotoxicity [19] -10.1% | Potency [7] | Potency [8] | Potency [9] | Potency [10] | Potency [11] | Potency [13] | caspase-3 activation [14] -0.447% | outcome [15] | outcome [16] | outcome [17] | outcome [18]
